Measured values taken from PubChem BioAssay (NCI).
This is part of a sample that, as a whole, favours compounds with a hit. Of some 79,000 tested, about 15% had one in any assay. Values without a mark were called inactive. The source made the active and inactive calls. No stated cut-off is given here; in the data, active means growth inhibition above about 70%; inactive means the rest.

What was measured:
[1] = NCI Yeast Anticancer Drug Screen. Data for the rad50 strain (AID 155);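 further: 0% = growth of vehicle-only cultures of the same strain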; conditions: S. cerevisiae rad50 strain growth inhibition, stronger effect = higher value
In short: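 Cells are treated with compound, grown, and their growth is then scored against vehicle-only cultures of the same repair-deficient yeast strain.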

[2] = NCI Yeast Anticancer Drug Screen. Data for the mec2-1 strain (AID 157); conditions: S. cerevisiae mec2-1 strain, stronger effect = higher value
In short: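 Yeast mec2-1 mutant treated with compound. Readout: growth inhibition vs vehicle controls.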

[3] = NCI Yeast Anticancer Drug Screen. Data for the sgs1 mgt1 strain (AID 161);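 further: 0% = growth of cultures given vehicle only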; conditions: S. cerevisiae sgs1 mgt1 strain, stronger effect = higher value
In short: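 Mutant yeast exposed to compound; growth scored against vehicle-only wells.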

[4] = NCI Yeast Anticancer Drug Screen. Data for the cln2 rad14 strain (AID 165);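 further: 0% = growth equal to vehicle treated cultures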; conditions: S. cerevisiae cln2 rad14 strain, stronger effect = higher value
In short: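 cln2 rad14 yeast strain; compound exposure; growth inhibition read vs vehicle controls.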

[5] = NCI Yeast Anticancer Drug Screen. Data for the bub3 strain (AID 167); conditions: S. cerevisiae bub3 mutant strain, stronger effect = higher value
In short: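 Part of a panel of yeast mutants defective in DNA damage repair or cell cycle regulation. Each strain is grown with compound, and inhibition is calculated relative to solvent-treated cultures.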

[6] = NCI Yeast Anticancer Drug Screen. Data for the mlh1 rad18 strain (AID 175); conditions: S. cerevisiae mlh1 rad18 strain growth inhibition, stronger effect = higher value
In short: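 Yeast w/ defined DNA-repair lesions; compound exposure; growth vs vehicle controls → % inhibition.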

[7] = at 5.0 µM (retest, dose inferred, filed as 0.5)
[8] = at 50.0 µM (retest, dose inferred, filed as 5.0)

| SMILES | growth inhibition [1, 7] | growth inhibition [1, 8] | growth inhibition ([1]; at 50.0 µM) | growth inhibition [2, 7] [%] | growth inhibition [2, 8] | growth inhibition ([2]; at 50.0 µM) | growth inhibition [3, 7] | growth inhibition [3, 8] | growth inhibition ([3]; at 50.0 µM) | growth inhibition [4, 7] [%] | growth inhibition [4, 8] | growth inhibition ([4]; at 50.0 µM) | growth inhibition [5, 7] [%] | growth inhibition [5, 8] | growth inhibition ([5]; at 50.0 µM) | growth inhibition [6, 7] | growth inhibition [6, 8] | growth inhibition ([6]; at 50.0 µM) |
| --- | --- | --- | --- | --- | --- | --- | --- | --- | --- | --- | --- | --- | --- | --- | --- | --- | --- | --- |
| CCC(C)(O)Cc1cnccn1 (configuration not stated) | 3% | 1% | 1.75% | 0 | 1% | -2.7% | 2% | -3% | 7.25% | -1 | -2% | 14.8% | 0 | 1% | 12.1% | -10% | 2% | 9.25% |
| O=C1C=C(c2ccccc2)OC1(Nc1ccccc1)c1ccccc1 (configuration not stated) | 4% | 60% | 71.7% (active) | 4 | 65% | 56.6% | 2% | 62% | 76.4% (active) | 9 | 53% | 45.2% | 11 | 62% | 72.8% (active) | 9% | 67% | 59.9% |
| S=c1c2ccccc2[nH]c2ccccc12 | -3% | 86% (active) | 89.2% (active) | -6 | 62% | 63% | -2% | 83% (active) | 60.6% | -7 | 46% | 75.3% (active) | 8 | 33% | 88.8% (active) | -5% | 88% (active) | 85.5% (active) |
| NC(=O)NOC(=O)c1ccccc1 | 42% | 97% (active) | 85.3% (active) | 6 | 97% (active) | 87.5% (active) | 18% | 95% (active) | 87.4% (active) | -7 | 96% (active) | 86.8% (active) | -4 | 95% (active) | 79.2% (active) | 21% | 97% (active) | 96.8% (active) |
| COC(=O)c1nc(NC#N)[nH]c(=O)c1CCCCCc1cnc(NC#N)nc1 | -3% | 1% | -2.4% | -2 | -2% | 4.05% | -1% | 4% | -3.25% | -4 | 1% | 7% | 0 | -1% | -0.4% | 0% | -2% | -6.1% |
| COC1=CC(=O)C(C#CCOCc2ccccc2)=CC1=O | 12% | 99% (active) | 99.1% (active) | 0 | 99% (active) | 99.2% (active) | -6% | 79% (active) | 99% (active) | -8 | 98% (active) | 94.7% (active) | -16 | 99% (active) | 93% (active) | 8% | 99% (active) | 98.8% (active) |
| C/C(=N\NC(N)=S)c1ccc(C2CCCCC2)cc1 | 73% (active) | 97% (active) | 97.2% (active) | 68 | 98% (active) | 95.7% (active) | 88% (active) | 99% (active) | 98.2% (active) | 61 | 97% (active) | 97% (active) | 60 | 97% (active) | 96.2% (active) | 83% (active) | 97% (active) | 94.5% (active) |
| CCOC(CCCl)OCC | 0% | 2% | 7.35% | 0 | 4% | 5.7% | -1% | 1% | -2.9% | 0 | -5% | 89.2% (active) | 1 | -3% | 2.35% | 0% | 3% | 13.3% |
| CC(C)OC(=O)Oc1c(Cl)c(Cl)c(Cl)c(Cl)c1Cl | -3% | 97% (active) | 62% | 0 | 99% (active) | 50.6% | -2% | 98% (active) | 55% | 5 | 98% (active) | 15.9% | 2 | 99% (active) | 74.4% (active) | -1% | 96% (active) | 56.8% |
